Assay outcomes: PubChem BioAssay, National Center for Advancing Translational Sciences (NCATS)
SW480 rerep: induces DNA re-replication in SW480 colon adenocarcinoma cells; Potency, µM (series often up to 46.1 µM), for inactives: at the highest dose re-replication activation, usual class: activators; SW480 DNA re-replication, Hoechst DNA content imaging, 48 h; 340,000 tested, 1.8% active; further: potency means the concentration at half of the fitted maximal effect; % of control where 0% means no effect; nearly all actives have a fitted effect of over 55% in size
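Cells (250 per well) received 23 nL compound or DMSO by pin tool and were kept 48 hr at 37 C, 5% CO2. Nuclei were then stained with Hoechst for 40 min and scanned for DNA content.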
MCF10A rereplic: inducers of DNA re-replication in MCF 10A breast cells; AID 624296; Potency, µM (doses to about 46.1 µM), for inactives: at the top dose activity, positive = re-replication, usual class: activators; 350,000 tested, 2.9% active; MCF 10A DNA re-replication, Hoechst nuclear intensity, 48 h; further: potency means the concentration at half of the fitted maximal effect; % of control where 0% means no effect; nearly all actives have a fitted effect of over 50% in size
RORgamma inh: inhibitors of mouse ROR gamma transcriptional activity | P51450 | Drosophila S2 Gal4-RORgamma UAS-luciferase reporter, 20 h | Potency, µM (doses to about 53.6 µM), for inactives: at the top dose activity change, negative = inhibition, usual class: inhibitors | 310,000 tested, 5.4% active | AID 2551; further: potency means the concentration at half of the fitted maximal effect; on the % scale 0 is the no-effect control and ±100 the full control effect; nearly all actives have a fitted effect of over 60% in size
Target sequence (P51450 whole entry, looked up, the tested form may be a part): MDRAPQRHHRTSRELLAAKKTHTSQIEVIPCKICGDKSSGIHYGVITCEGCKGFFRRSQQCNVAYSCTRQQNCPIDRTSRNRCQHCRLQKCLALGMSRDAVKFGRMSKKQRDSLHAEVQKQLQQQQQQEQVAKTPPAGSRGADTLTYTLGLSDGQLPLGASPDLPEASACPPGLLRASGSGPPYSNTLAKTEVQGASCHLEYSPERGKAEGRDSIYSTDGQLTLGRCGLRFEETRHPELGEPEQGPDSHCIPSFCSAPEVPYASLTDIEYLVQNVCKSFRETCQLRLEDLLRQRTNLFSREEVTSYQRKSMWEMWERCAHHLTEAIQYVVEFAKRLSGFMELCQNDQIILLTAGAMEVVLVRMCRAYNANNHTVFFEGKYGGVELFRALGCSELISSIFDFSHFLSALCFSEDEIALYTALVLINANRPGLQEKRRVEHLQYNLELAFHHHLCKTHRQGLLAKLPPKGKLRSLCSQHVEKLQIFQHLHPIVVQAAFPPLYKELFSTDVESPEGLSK
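Luminescence from a UAS-regulated Photinus luciferase reporter in stably transfected Drosophila Schneider cells is measured; decreased signal marks ROR gamma inhibition. Fusion expression is induced by 700 uM copper sulfate for 20 hr.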
IL1B secr inh: inflammasome signaling inhibition, IL-1 beta readout | THP-1 LPS/ATP IL-1B secretion, AlphaLISA, 16 h; hits give low values | activity change, % at 57.5 µM | 360,000 tested, 4.7% active; in the data active means activity change below about -50%; inconclusive means mostly about -30% to -49%; further: on the % scale 0 is the no-effect control and ±100 the full control effect
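THP-1 cells pretreated 1 hr with compounds (up to 57.5 uM final), then stimulated with LPS (250 ng/mL final) plus ATP (1.25 mM final); secreted IL-1B measured by AlphaLISA after 16 hr, decreased signal indicating inhibition.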
Gal4-VP16 FLuc: counter-screen for ROR gamma inhibitors: Gal4-VP16 reporter. Drosophila S2 Gal4-VP16 UAS-luciferase, luminescence, 20 h. Potency, µM (series often up to 53.6 µM), inactives show top-dose activity, negative = inhibition, most hits filed as inhibitors. 310,000 tested, 3.5% active. AID 2546;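 further: Gal4-VP16 expression switched on by copper sulfate through the metallothionein promoter; potency means the concentration at half of the fitted maximal effect; on the % scale 0 is the no-effect control and ±100 the full control effect; nearly all actives have a fitted effect of over 50% in size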
The depositor's hits bear a star; ? = inconclusive; nt = no result given; [ ] = another dose, or the depositor's remark. Rows were chosen to be rich in hits. Some 11% of all compounds tested hit in one or more screens of this group. Unless noted, the call rests on the fitted dose curve; in most records, active means well fitted curve in the direction sought with a large enough effect; inconclusive means small, poorly fitted or top-dose-only effect, or another doubt; inactive means no such curve, though single readings can be large; an effect the other way counts as inactive or inconclusive.

SMILES	SW480 rerep	MCF10A rereplic	RORgamma inh	IL1B secr inh	Gal4-VP16 FLuc
Cn1cc(-c2nc3cnc(Oc4ccccc4)nc3n(C3CC3)c2=O)c2ccccc21	nt	nt	1.5%	nt	1.3%
CCOC(=O)CC1(C)c2nc(NC(C)=O)sc2Cc2sc(NC(C)=O)nc21	nt	nt	nt	53.7	nt
Cc1ccc(CN2CCC(c3cc(-c4ccc(Cl)cc4)n[nH]3)CC2)cc1	?	?	-47.0%	-96.9*	-7.2%
CC(C)CNC(=O)C1(C)CCCN1Cc1ccc(S(C)(=O)=O)cc1 (configuration not stated)	nt	nt	nt	-21.6	nt
COc1ccc(C2CC(=O)c3ccccc3O2)cc1 (configuration not stated)	10.9%	-1.8%	-4.3%	-60.3*	-0.1%
CCCCN(C(=O)CC1CCCCC1)c1c(N)n(CCCC)c(=O)[nH]c1=O	nt	nt	nt	17.5	nt
CC1CCC(C(C)C)C(OC(=O)CSc2nccc(=O)[nH]2)C1 (configuration not stated)	-0.1%	-1.4%	12.8%	-5.7	2.6%
CCN1CCN(c2ccc(S(=O)(=O)N3CCCCC3)cc2NC(=O)c2ccc([N+](=O)[O-])s2)CC1	13µM*	?	nt	-77.5*	nt
Cc1cccc2cc3c(NC(=O)CC(C)C)nn(C)c3nc12	?	?	-15.5%	50.3	-0.6%
COc1ccc(OC)c(NC(=O)Nc2nc(C(N)c3ccccc3Cl)cs2)c1 (configuration not stated)	nt	nt	nt	-51.2*	nt
CCCCCC(=O)NC(=S)Nc1ccc(Br)cc1C	4.6%	11.7%	10µM*	1.1	?
O=C(c1ccco1)N1N=C(C2CCCCC2)CC1(O)C(F)(F)F (configuration not stated)	-12.0%	-39.3%	8.2%	29.0	5.2%
COc1ccccc1-c1nc2ccccc2nc1-c1ccccc1	0.6%	?	3.1%	17.4	7.8%
Cn1ccnc1-c1nc2ccccc2[nH]c1=O	?	6.5%	3.55µM*	26.8	3.55µM*
O=C(O)/C=C/C(=O)N1CCN(C(=O)/C=C/C(=O)O)CC1	-0.2%	-7.3%	-13.2%	9.1	?
Cc1ccc(C(O)c2ncc(-c3cccc(C(F)(F)F)c3)[nH]2)cc1F (configuration not stated)	nt	nt	nt	-5.0	nt
CC(NC(=O)CSc1nc(C2CC2)n(-c2ccccc2)n1)c1ccco1 (configuration not stated)	-2.9%	6.4%	nt	-7.5	nt
CC1Cc2ccccc2N1S(=O)(=O)c1cnc(Cl)c(Br)c1 (configuration not stated)	?	?	-1.2%	-69.9*	-6.5%
Cc1cccc(NC(=S)N(CCCN2CCOCC2)C(C)c2cc3ccccc3o2)c1 (configuration not stated)	-7.7%	4.6%	12.6µM*	4.8	-1.8%[10 µM]
CC1CCC2(CC1)NC(=O)N(NC(=O)c1cc3ccccc3o1)C2=O (configuration not stated)	-0.4%	-0.9%	nt	0.0	nt
Cn1c(/C=C/c2ccc(Cl)cc2Cl)c([N+](=O)[O-])c(=O)n(C)c1=O	9.2µM*	2.91µM*	11.2µM*	-4.4	?
BrC(=C\c1ccccc1)/C=N/Nc1nc2ccccc2[nH]1	?	8.2µM*	3.16µM*	-28.6	5.01µM*
CC(C)(C)C(=O)O/N=C(\N)c1ccc(Oc2cc(Cl)cc(Cl)c2)c([N+](=O)[O-])c1	7.8%	5.0%	14.8%	-60.7*	1.6%
CNC(=O)OCc1ncn(-c2ccccc2)c1COC(=O)NC	nt	nt	nt	21.9	nt
Oc1[nH]c2ccc(Br)cc2c1N=NC(=S)Nc1ccc(F)cc1	?	1.0%	0.794µM*	-1.9	7.94µM*
SMILES	SW480 rerep	MCF10A rereplic	RORgamma inh	IL1B secr inh	Gal4-VP16 FLuc
CN(Cc1cn(Cc2cccc(Cl)c2)nn1)C1CN(Cc2cn(Cc3cccc(Cl)c3)nn2)S(=O)(=O)C1 (configuration not stated)	nt	nt	nt	0.0	nt
O=C(NC1CCCCCC1)C(Cc1ccccc1)n1cccc1 (configuration not stated)	-44.3%	6.9%	-2.5%	-61.8*	-2.6%
S=c1[nH]nc(Cc2cccc3ccccc23)n1-c1ccccc1	1.9%	1.5%	3.16µM*	16.8	7.08µM*
CC(C)C[C@H](NC(=O)c1nc[nH]c1C(=O)N1CCC(C)CC1)C(=O)OCc1ccccc1	0.1%	-1.5%	?	-8.5	?
CCNC(=S)Nc1sc2c(c1C#N)CCC(C)C2 (configuration not stated)	-3.5%	3.0%	11.2µM*	-21.5	?
N#Cc1cccc(-c2csc(C(O)c3ccc(F)cc3)n2)c1 (configuration not stated)	nt	nt	nt	-12.2	nt
COC(=O)c1cc(NS(=O)(=O)c2ccc(N3CCOCC3)c(N)c2)cc(C(=O)OC)c1	0.6%	-0.4%	26.1%	-54.1*	-12.5%
COc1ccc(/C=C/C(=O)OCC(=O)N2c3ccccc3CC2C)c(OC)c1 (configuration not stated)	nt	nt	nt	-19.9	nt
CC(OC(=O)CNC(=O)c1ccc(Cl)cc1)C(=O)NC1CCCCC1C (configuration not stated)	17.3%	-1.0%	nt	-1.6	nt
COc1cccc(/C=N/NC(=O)C[n+]2ccccc2)c1O	?	?	-32.6%	9.2	7.3%
CCC1CCCCN1CCCNC(=O)CSc1nc2nc(C)c(Cc3ccccc3Cl)c(C)n2n1 (configuration not stated)	-18.6%	3.3%	-1.3%	-12.9	-0.9%
Cc1occc1C(=O)N1N=C(C2CC2)CC1(O)C(F)(F)F (configuration not stated)	-3.1%	3.4%	7.94µM*	44.5	?
CC1=NN(c2ccccc2)C(=O)/C1=C\c1cn(CCC#N)nc1-c1ccc(Cl)cc1	-37.1%	1.5%	-15.5%	-85.2*	2.4%
Cc1ccc(CN2C(=O)N/C(=C\c3ccc(N4CCOCC4)cc3)C2=O)cc1	14.6µM*	15.5%	-72.5%	5.1	11.2µM*
Cc1csc(NC(=O)CSc2nnc(-c3ccoc3C)o2)n1	6.5%	7.9%	-7.5%	3.1	12.5%
c1ccc(C2=NNC(=NC3CC3)SC2)cc1	-1.5%	-9.4%	14.1µM*	-12.6	12.6µM*
COc1cccc(C2=NN(C(=O)c3ccc(C)o3)C(O)(C(F)(F)F)C2)c1 (configuration not stated)	-2.6%	?	-79.4%	?	?
CN(C)CC(O)COC(c1ccc(Cl)cc1)c1ccc(Cl)cc1 (configuration not stated)	8.5%	0.4%	-41.7%	-79.4*	-0.2%
c1ccc2c(Nc3ccc4c(c3)OCCO4)c3c(nc2c1)CCCC3	4.9%	-7.2%	13.5%	-134.3*	-5.2%
Oc1ccccc1-c1n[nH]c(=S)n1Cc1ccccc1	-2.2%	-7.4%	11.2µM*	6.7	-27.7%
Clc1ccc(-c2cc(C3CCNCC3)[nH]n2)cc1	-5.7%	?	14.3%	?	-0.7%
Cc1ccc(/C=N/NC(=O)CNC(=O)COc2ccccc2)cc1	-2.7%	5.4%	9.6%	-8.2	2.4%
O=C(NC1CCCC1)C(c1ccncc1)N(CCCN1CCOCC1)C(=O)c1ccc(-c2ccccc2)[nH]1 (configuration not stated)	-3.5%	-1.6%	6.5%	?	-8.5%
Cc1ccc(C)c(NC(=O)CCC(=O)N/N=C/c2cc([N+](=O)[O-])ccc2O)c1	?	?	5.62µM*	79.7	?
C[C@@H]1CN(S(=O)(=O)C(C)(C)C)[C@H](CCO)/C1=C\c1ccccc1	3.8%	?	nt	9.4	nt
Cn1c(CN2CCN(c3cccc(Cl)c3)CC2)nc2ccccc21	20.6µM*	?	?	2.1	?
